Bioassay records deposited in PubChem by National Center for Advancing Translational Sciences (NCATS).
KB-V1 MDR tox: KB-V1 MDR subline cytotoxicity. KB-V1 MDR cells viability, CellTiter-Glo, 72 h. Potency, µM (top dose mostly 46.1 µM), most hits filed as cytotoxic. 400,000 tested, 3.4% active; also: nearly all actives have a fitted effect of over 60% in size
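Following 72 h at 37 degrees C with compound, KB-V1 cell viability was read by CellTiter-Glo luminescence, medium being phenol-red-free DMEM plus 10% FBS; concentration-response parameters came from normalized, curve-fitted qHTS data.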
RGS4 inh: human RGS4 inhibition; 390,000 tested, 0.039% active; Potency, µM (top dose mostly 114 µM), usual class: inhibitors; AID 504845; Transcreener GDP fluorescence polarization, RGS4-accelerated GTP hydrolysis; also: nearly all actives have a fitted effect of over 75% in size
Target sequence (P49798 whole entry, looked up): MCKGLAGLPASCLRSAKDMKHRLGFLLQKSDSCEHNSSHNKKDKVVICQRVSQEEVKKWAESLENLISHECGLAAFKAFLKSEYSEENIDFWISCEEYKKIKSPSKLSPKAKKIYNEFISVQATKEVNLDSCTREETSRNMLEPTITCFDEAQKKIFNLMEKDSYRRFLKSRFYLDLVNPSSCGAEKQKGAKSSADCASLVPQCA
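MLSMR compounds (23 nl, pin-transferred) preincubated 10 min at room temperature with a 500nM (2x) first reagent, then RGS4 at 900nM (2x) plus Transcreener GDP mix added; fluorescence polarization (620/688 nm) read before and after 90 min at 30 °C.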
KB-3-1 tox: KB-3-1 parental cell cytotoxicity. KB-3-1 viability, CellTiter-Glo ATP luminescence, 72 h. Potency, µM (highest dose often 46.1 µM), most hits filed as cytotoxic. 400,000 tested, 1.4% active. AID 1347075; also: nearly all actives have a fitted effect of over 60% in size
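Screening of KB-3-1 cells (DMEM, 10% FBS, phenol-red free) ran from lowest to highest compound concentration; after 72 h at 37 °C viability was read luminescently and curves fitted.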
PTAP TSG101 blk: blocks PTAP/TSG101 interaction to inhibit HIV-1 budding; Fluorescence polarization, FITC-PTAP peptide / Tsg101 binding; Potency, µM (top dose mostly 115 µM), actives largely listed as inhibitors; 340,000 tested, under 10 active; active = well fitted inhibition curve with a large enough effect in the main read-out, with a control signal flat, not every such curve was filed as active; inconclusive = small, poorly fitted or top-dose-only effect, or effect the other way, or a change in a side signal; inactive = no such curve, though single readings can be large or run the other way
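Fluorescence polarization binding of Tsg101 binding domain (10 uM final) to FITC-labeled PTAP peptide (50 nM final) in HEPES pH 7.5 buffer with NaCl, Tween 20, EDTA, TCEP. Compounds added before peptide; binding 20 min at RT.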
SW480 rerep: induces DNA re-replication in SW480 colon adenocarcinoma cells; SW480 DNA re-replication, Hoechst DNA content imaging, 48 h; Potency, µM (doses to about 46.1 µM), hits mostly activators; 340,000 tested, 1.8% active; AID 624297; also: nearly all actives have a fitted effect of over 55% in size
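Image-based read-out: total Hoechst fluorescence of nuclei (405 nm excitation, 500-530 nm emission), with hits raising the fraction of high-intensity nuclei. SW480 colon cells incubated 48 hr with compounds at 37 C.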
MCF10A rereplic: induces DNA re-replication in MCF 10a normal breast cells; MCF 10A DNA re-replication, Hoechst nuclear intensity, 48 h; Potency, µM (top dose mostly 46.1 µM), actives largely listed as activators; 350,000 tested, 2.9% active; also: nearly all actives have a fitted effect of over 50% in size
Each line names hits and unclear results; the compound was inactive in the other large screens. Most compounds without a hit are left out; they make up all but 6.6% or so of the library. Unless noted, calls follow the shape of the dose curve; as a rule, active = well fitted curve in the direction sought with a large enough effect; inconclusive = small, poorly fitted or top-dose-only effect, or another doubt; inactive = no such curve, though single readings can be large; an effect the other way counts as inactive or inconclusive.

O=C(Nc1ccc(F)cc1)C1CC(=O)n2ncnc2N1 (stereo unspecified)	none
CC(C)(C)c1ccc(CC(=O)N2CCC2(C)C(=O)NCc2ccc(Cl)cc2)cc1 (stereo unspecified)	KB-V1 MDR tox 21µM, KB-3-1 tox inconclusive (no result: RGS4 inh, PTAP TSG101 blk, SW480 rerep, MCF10A rereplic)
COC(=O)c1nc(-c2ccccc2)oc1N(C)C	KB-V1 MDR tox 16µM
CCOC(=O)N1C(COCc2ccccc2)C=CCS1(=O)=O (stereo unspecified)	none (no result: KB-V1 MDR tox, KB-3-1 tox, PTAP TSG101 blk, SW480 rerep, MCF10A rereplic)
Cc1ccc(C)c(NC(=O)CN2CCSc3ccc(S(=O)(=O)N4CCCC4)cc32)c1	KB-V1 MDR tox inconclusive (no result: PTAP TSG101 blk, SW480 rerep, MCF10A rereplic)
CC(=O)Nc1ccc(NC(=O)COC(=O)c2ccccc2OCc2cccc(Br)c2)cc1	none (no result: RGS4 inh, PTAP TSG101 blk, SW480 rerep, MCF10A rereplic)
O=C1CC(c2ccc(F)cc2)Cc2nc(N3CCN(c4ccccc4)CC3)ncc21 (stereo unspecified)	MCF10A rereplic inconclusive
CCn1c([N+](=O)[O-])nc2c1c(=O)[nH]c(=O)n2C	KB-V1 MDR tox inconclusive, KB-3-1 tox inconclusive, SW480 rerep 8.2µM, MCF10A rereplic 5.8µM
COc1cc2c(NC3CCN(C)CC3)nc(N3CCCN(C)CC3)nc2cc1OCCCC(C)C	KB-3-1 tox inconclusive (no result: RGS4 inh, PTAP TSG101 blk, SW480 rerep, MCF10A rereplic)
CS(=O)(=O)N(CC(=O)N1CCCCCC1)c1ccc(Br)cc1	KB-V1 MDR tox 15µM
O=C(c1nnsc1S(=O)(=O)c1ccc(Cl)cc1)N1CCOCC1	KB-3-1 tox inconclusive, SW480 rerep inconclusive, MCF10A rereplic 3.5µM
N#Cc1nc(N)nc(N2CCCCC2)n1	none (no result: PTAP TSG101 blk, SW480 rerep, MCF10A rereplic)
Cc1nc2ncccn2c1-c1csc(Nc2ccc(O)cc2)n1	RGS4 inh inconclusive, KB-3-1 tox 15µM
O=C(OCc1ccccc1)N1CCN(C(c2ccnc3ccccc23)c2nnnn2-c2ccc3c(c2)OCCO3)CC1 (stereo unspecified)	KB-V1 MDR tox inconclusive, KB-3-1 tox 23µM (no result: RGS4 inh, PTAP TSG101 blk, SW480 rerep, MCF10A rereplic)
CC1CC=CC2C1C(=O)N(Cc1ccccc1)C2c1ccc(F)c(/C=C/c2ccccc2)c1 (stereo unspecified)	none (no result: KB-V1 MDR tox, KB-3-1 tox, PTAP TSG101 blk, SW480 rerep, MCF10A rereplic)
O=C(Oc1ccc(Cl)c2cccnc12)N1CCCCC1	none
Cn1c(=O)n(C)c2cc([N+](=O)[O-])c(N3CCN(S(=O)(=O)c4ccccc4)CC3)cc21	KB-V1 MDR tox 2.91µM, KB-3-1 tox inconclusive
CCOC(=O)N1CCC(NC(=O)c2cc3sccc3n2CC)CC1	KB-V1 MDR tox 23µM, MCF10A rereplic inconclusive
O=C(N/N=C/c1ccc(O)cc1)c1ccc(COc2cc(Cl)ccc2Cl)o1	MCF10A rereplic 18µM
Cc1cc[n+](CC(=O)c2ccc3c(c2)OCCO3)cc1	none
CC(O)CNc1nc2ccccc2n1-c1ncnc2sc3c(c12)CCC3 (stereo unspecified)	KB-V1 MDR tox 13µM, KB-3-1 tox inconclusive
Cc1ccc(S(=O)(=O)N2CCCCC2CCNC(=O)C(=O)NCc2ccncc2)cc1 (stereo unspecified)	KB-V1 MDR tox inconclusive
O=C(COC(=O)c1c2c(nc3ccccc13)CCN(Cc1ccccc1)C2)Nc1c(F)cccc1F	KB-V1 MDR tox 18µM, MCF10A rereplic inconclusive
O=C1C=C(Nc2cccnc2)c2ccccc2C1=O	KB-V1 MDR tox inconclusive, KB-3-1 tox 8.2µM, SW480 rerep 6.5µM, MCF10A rereplic 9.2µM
CN(C)c1ccc(CNC(=O)Cc2ccc(NC(=O)N3CCCCc4ccccc43)cc2)cc1	none (no result: PTAP TSG101 blk, SW480 rerep, MCF10A rereplic)
COCc1cc(C)nc(SCC(=O)Nc2ccccc2N2CCOCC2)c1C#N	SW480 rerep inconclusive, MCF10A rereplic 21µM
CNC(=O)CSCc1cnn(-c2ccccc2)c1-n1cccc1	KB-V1 MDR tox 16µM
Cc1cccc(CCNC(=O)CCc2c(C)nc3c(c(C)nn3-c3ccccc3)c2C)c1	KB-V1 MDR tox inconclusive (no result: PTAP TSG101 blk, SW480 rerep, MCF10A rereplic)
O=C([C@@H]1CC=C[C@@H]2CCN(C3CCCCC3)C(=O)[C@@H]21)N1CCOCC1	none (no result: RGS4 inh, PTAP TSG101 blk, SW480 rerep, MCF10A rereplic)
Cn1c(=O)c2c(nc(N3CCNCC3)n2Cc2ccccc2Cl)n(C)c1=O	none
O=C(N/N=C/c1ccc([N+](=O)[O-])o1)c1ccc(NS(=O)(=O)c2cccs2)cc1	KB-V1 MDR tox inconclusive, KB-3-1 tox inconclusive, SW480 rerep inconclusive, MCF10A rereplic 18µM
